Bioassay records (PubChem)
The full list was thinned out, with hits kept by preference.
Dicer inh: blocks human Dicer maturation of pre-miR-21; Q9UPY3; cat-ELCCA pre-miR-21 Dicer processing, chemiluminescence; stronger effect = higher value; z-score at 25 µM; 47,000 tested, 6% active; AID 1347074; in the data active means z-score above about 3, passing the limit was not always enough;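 further: plate controls were vehicle for no effect and no enzyme for full effect; higher signal means more uncleaved substrate so more Dicer inhibition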
The depositor's hits bear a star.

SMILES	Dicer inh
O=C(CSc1nc2ccccc2s1)N1CCOCC1	1.02
CCCCCOCC1CC2(CC(C)(c3csc(Nc4ccccc4)n3)OC2=O)C(=O)O1 (stereo not given)	-0.43
CC(C)(C)NC(=S)N/N=C/c1ccc(O)cc1	2.71
CCOC(=O)NNC(=S)Nc1ccc(Cl)cc1	-1.9
C/C(=N\Nc1c(Cl)cc(Cl)cc1Cl)c1oc(C)nc1C	3.16*
O=S(=O)(c1ccc(-c2ccccc2)cc1)N1CCSC1c1ccccc1 (stereo not given)	3.84*
O=C1C2SCCN2C(=S)N1c1ccc(Cl)cc1 (stereo not given)	0.69
O=C(Nc1cncc(C#Cc2ccccc2)c1)Nc1ccccc1Cl	0.35
O=S1(=O)CC(c2ccccc2)CS(=O)(=O)C1	-1.47
O=C(CSc1n[nH]c(=O)n1-c1ccccc1)c1ccc(Cl)cc1	-3.48
CC1(C(=O)O)C2C=CC3(CN(Cc4ccccc4)C(=O)C31)O2 (stereo not given)	2.62
CS(=O)(=O)N1N=C(c2ccccc2O)CC1c1cn(-c2ccccc2)nc1-c1ccccc1 (stereo not given)	-0.47
N#Cc1cnc(SCC(=O)NC(=O)Nc2ccccc2)nc1N	-0.34
COc1ccc(OC)c(C2C3=C(CC(C)(C)CC3=O)Nc3nc(SC)[nH]c(=O)c32)c1 (stereo not given)	0.3
COc1ccc(C2Nc3ccccc3NC3=C2C(=O)CC(c2ccccc2)C3)cc1OC (stereo not given)	0.83
COc1ccc(-c2csc(Nc3ccc(N(C)C)cc3)n2)cc1	0.27
CCOC(=O)c1c(C)n(C)c2ccc(OCC(O)CN3CCN(C)CC3)cc12 (stereo not given)	0.6
Cc1cccc(-c2nnc(N)s2)c1	4.38*
OCCSc1nnnn1-c1ccccc1	-1.28
COc1ccc(C2CC(=O)C3=C(C2)Nc2ccccc2NC3c2cccc(O)c2)cc1 (stereo not given)	0.54
Cc1ccc2cccc(OS(=O)(=O)c3cc([N+](=O)[O-])ccc3C)c2n1	-1.7
O=C(Nc1ccccc1)c1nc(-c2ccccc2)n(-c2ccccc2)n1	0.27
Cc1ccc(NC(=O)N2CCCn3c(SCc4ccc(F)cc4)nnc32)cc1	-1.72
Oc1ccc(-c2csc(Cc3c[nH]c4ccccc34)n2)cc1O	5.61*
Cc1ccc(C(C)NC(=S)Nc2ccc(Cl)cc2)c(C)c1 (stereo not given)	-0.11
SMILES	Dicer inh
O=C(Oc1cccc2cccnc12)c1ccc2c(c1)-c1ccccc1C2=O	-0.05
Cc1ccc(-c2cc3ncc(C(=O)c4ccccc4O)cn3n2)cc1	-0.15
COc1ccc(C(C)C)cc1S(=O)(=O)Nc1ccc(Cl)cn1	0.52
O=C(O)C1C2C=CC3(CN(CCc4ccccc4)C(=O)C13)O2 (stereo not given)	-0.96
Cc1ccc(Nc2nc(C(F)(F)F)cs2)cc1	0.07
CCCN1C(=O)C(O)(CC(=O)c2ccco2)c2cc(Br)ccc21 (stereo not given)	0.71
O=C(N/N=C/c1ccc(Cl)cc1)Nc1cc(C(F)(F)F)cc(C(F)(F)F)c1	0.21
CN(C)/C=C1\SCc2ccccc2C1=O	-1.46
CN(C)/C=C/c1nnnn1-c1ccc2ccccc2c1	0.13
Cc1nn(-c2cccc(Cl)c2)c2oc(=O)cc(C(F)(F)F)c12	-4.02
O=C(Nc1ccc(S(=O)(=O)NC23CC4CC(CC(C4)C2)C3)cc1)c1ccc(Cl)cc1	0.54
Cc1[nH]c2ccccc2c(=O)c1CN1CCCC1	0.04
c1csc(C2CC3(CS2)Nc2ccccc2S3)c1 (stereo not given)	58.9
Cc1cc(NC(=O)NC(=O)c2ccc(C(C)(C)C)s2)no1	1.42
CC(C)(C)SCCN=C(Nc1ccc(Cl)cc1)c1ccccc1Cl	-2.68
COc1ccc(/C=C/c2ccc(OC)cc2)cc1	3.15*
C=C(C)CC1C(=O)N(S(=O)(=O)c2ccc(Cl)cc2)N=C1C (stereo not given)	-1.62
Clc1ccccc1CSc1nnnn1-c1ccccc1	0.72
Cc1cc(C)c2c(c1)-c1cc(C)nn1C(c1ccc(C(=O)O)cc1)N2 (stereo not given)	-2.72
CC(C)(C)C(=O)NC(=S)Nc1cccc(C(F)(F)F)c1	-0.2
O=C1Nc2ccccc2C(=O)C1=Ic1ccccc1	1.89
CCN1C(=O)C2(/C(=C(/O)c3ccc(C)cc3)C(=O)C(=O)N2CCCN(C)C)c2ccccc21 (stereo not given)	0.44
S=C(NCC1CC1)Nc1ccc2[nH]ccc2c1	4.76*
CC1=CC(C)(C)Nc2ccc(OC(=O)c3ccc(Cl)cc3)cc21	4.63
Cc1ccc2c(c1)N(C(=O)NC1CCCCC1)C(C)(C)CC2C (stereo not given)	3.16*
SMILES	Dicer inh
CC1CCN(c2nc3ccccc3nc2SCC(=O)NCC2CCCO2)CC1 (stereo not given)	1.64
Cc1cc(C)c2c(c1)-c1cc(C)nn1C(c1ccc(O)c(O)c1)N2 (stereo not given)	8.62*
Cc1ccc(C2CC(=O)C3=C(C2)Nc2ccccc2NC3c2ccc3c(c2)OCO3)cc1 (stereo not given)	-1.12
Cc1[nH]c2ccccc2c1SCc1nnc(SCC(=O)Nc2ccc(Cl)cc2)n1C	-1.74
O=C(/C(=C\c1ccccc1)n1ccnc1)c1ccccc1OCc1ccccc1	-2.51
COc1ccc(Oc2coc3cc(OC(=O)c4ccc(Br)cc4)ccc3c2=O)cc1	5.41*
OCCCCn1c(-c2ccccc2)nc2ccccc21	-0.69
C=CCOc1cccc(C2c3c(oc4ccc(F)cc4c3=O)C(=O)N2c2cccc(C)n2)c1 (stereo not given)	-0.61
